Common to all, as to assay: DAPPL (digital affinity profiling via proximity ligation, sequencing); 10 mM Tris-HCl pH 7.5, 50 mM NaCl, 1 mM DTT, 4% glycerol, room temperature, 30 min; GST-TFs on glutathione beads, 16-mer random dsDNA library, 0.1% formaldehyde crosslink after washing; high values mean tight binding
Assay [1] deals with T1, FLI1 (Homo sapiens, UniProt Q01543 1-452).
T1 sequence: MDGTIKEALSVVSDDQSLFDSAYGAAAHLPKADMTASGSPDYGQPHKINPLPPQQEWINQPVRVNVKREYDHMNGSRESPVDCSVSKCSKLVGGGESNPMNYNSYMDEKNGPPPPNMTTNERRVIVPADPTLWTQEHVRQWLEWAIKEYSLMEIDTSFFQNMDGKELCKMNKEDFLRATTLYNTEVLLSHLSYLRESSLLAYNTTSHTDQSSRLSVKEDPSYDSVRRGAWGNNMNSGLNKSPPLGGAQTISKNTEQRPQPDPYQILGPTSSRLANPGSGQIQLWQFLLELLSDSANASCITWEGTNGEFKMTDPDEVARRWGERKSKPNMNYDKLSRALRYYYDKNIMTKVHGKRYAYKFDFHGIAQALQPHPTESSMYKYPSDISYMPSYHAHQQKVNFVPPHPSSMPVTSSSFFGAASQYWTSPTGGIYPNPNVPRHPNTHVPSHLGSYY
The note with it: protein: recombinant; tags: N-terminal GST; dsDNA, one strand shown. The gist of the method:
(§1)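 Beads coated with glutathione captured GST-fused human transcription factors that had been expressed in yeast, and the factors were then given DNA barcodes and pooled with a tag-only sample. The pools were incubated with 200 nmole of a random double-stranded 16-mer DNA library in Tris/NaCl/DTT/glycerol buffer for 30 min at room temperature, washed, crosslinked with 0.1% formaldehyde and proximity-ligated with BsaI/T4 ligase at 37 °C for 1 h. PCR amplification and Illumina NextSeq500 sequencing came last. Binding signal is each hexamer's read frequency for a factor divided by its frequency for the tag-only sample.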

In assay [2] the target is T2, ELK1 (Homo sapiens, UniProt P19419 1-428).
T2 sequence: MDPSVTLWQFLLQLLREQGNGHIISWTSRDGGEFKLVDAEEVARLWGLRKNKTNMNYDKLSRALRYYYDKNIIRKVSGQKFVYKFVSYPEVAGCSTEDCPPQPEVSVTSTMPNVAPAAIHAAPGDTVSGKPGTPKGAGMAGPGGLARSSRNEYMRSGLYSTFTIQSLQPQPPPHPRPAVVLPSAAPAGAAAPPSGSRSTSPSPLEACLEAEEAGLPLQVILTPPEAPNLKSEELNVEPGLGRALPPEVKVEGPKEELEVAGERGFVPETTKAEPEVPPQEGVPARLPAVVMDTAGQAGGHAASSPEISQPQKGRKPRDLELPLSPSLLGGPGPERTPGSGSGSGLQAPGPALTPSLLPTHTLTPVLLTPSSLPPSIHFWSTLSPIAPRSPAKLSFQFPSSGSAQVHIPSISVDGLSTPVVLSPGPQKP
The note with it: protein: recombinant; tags: N-terminal GST; dsDNA, one strand shown. The gist of the method:
as §1

The target in assay [3] is T3, GABPA (Homo sapiens, UniProt Q06546 1-454).
T3 sequence: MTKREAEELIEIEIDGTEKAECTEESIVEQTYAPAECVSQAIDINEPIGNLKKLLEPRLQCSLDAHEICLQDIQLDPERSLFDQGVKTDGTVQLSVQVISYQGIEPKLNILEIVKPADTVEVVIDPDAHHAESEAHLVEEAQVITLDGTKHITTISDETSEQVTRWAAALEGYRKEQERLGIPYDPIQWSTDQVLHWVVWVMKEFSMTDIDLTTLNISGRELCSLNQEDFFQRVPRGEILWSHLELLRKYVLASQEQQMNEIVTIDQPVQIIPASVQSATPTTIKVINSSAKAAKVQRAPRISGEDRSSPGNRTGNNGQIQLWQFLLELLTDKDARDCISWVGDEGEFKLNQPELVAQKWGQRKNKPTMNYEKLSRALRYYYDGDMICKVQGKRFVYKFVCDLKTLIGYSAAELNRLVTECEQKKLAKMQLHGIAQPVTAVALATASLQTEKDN
The note with it: protein: recombinant; tags: N-terminal GST; dsDNA, one strand shown. The gist of the method:
as §1

In assay [4] the target is T4, ERG (Homo sapiens, UniProt P11308 1-479).
T4 sequence: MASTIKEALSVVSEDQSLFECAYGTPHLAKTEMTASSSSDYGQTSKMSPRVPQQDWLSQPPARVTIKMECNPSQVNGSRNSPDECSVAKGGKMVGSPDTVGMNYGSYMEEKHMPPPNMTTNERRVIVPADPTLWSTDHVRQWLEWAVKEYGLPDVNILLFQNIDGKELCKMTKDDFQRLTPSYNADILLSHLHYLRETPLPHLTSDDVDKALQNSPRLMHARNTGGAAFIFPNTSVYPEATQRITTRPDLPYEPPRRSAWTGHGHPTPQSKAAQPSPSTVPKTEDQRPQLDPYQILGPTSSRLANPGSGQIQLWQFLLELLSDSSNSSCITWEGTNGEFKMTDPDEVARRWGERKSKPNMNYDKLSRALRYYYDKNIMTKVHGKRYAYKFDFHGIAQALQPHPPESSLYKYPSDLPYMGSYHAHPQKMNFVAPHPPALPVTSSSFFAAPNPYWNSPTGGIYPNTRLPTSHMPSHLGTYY
Conditions: protein: recombinant; tags: N-terminal GST; dsDNA, one strand shown. The gist of the method:
as §1

For assay [5], the target named is ELF1 (Homo sapiens, UniProt P32519 1-619). The note with it: protein: recombinant; tags: N-terminal GST; dsDNA, one strand shown. The gist of the method:
as §1

Assay [6] addresses T5, EHF (Homo sapiens, UniProt Q9NZC4 1-300).
T5 sequence: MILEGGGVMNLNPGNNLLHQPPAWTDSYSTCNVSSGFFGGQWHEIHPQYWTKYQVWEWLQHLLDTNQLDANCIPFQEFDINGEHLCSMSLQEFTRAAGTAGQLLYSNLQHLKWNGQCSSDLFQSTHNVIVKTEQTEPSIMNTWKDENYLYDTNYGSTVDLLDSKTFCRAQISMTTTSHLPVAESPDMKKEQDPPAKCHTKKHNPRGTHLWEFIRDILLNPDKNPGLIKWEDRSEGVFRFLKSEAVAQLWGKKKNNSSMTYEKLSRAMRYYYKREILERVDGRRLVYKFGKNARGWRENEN
The note with it: protein: recombinant; tags: N-terminal GST; dsDNA, one strand shown. The gist of the method: as §1

The target of assay [7] is SPI1 (Homo sapiens, UniProt P17947 1-270). Conditions: protein: recombinant; tags: N-terminal GST; dsDNA, one strand shown. The gist of the method:
as §1

The target of assay [8] is SPIB (Homo sapiens, UniProt Q01892 1-262). Conditions: protein: recombinant; tags: N-terminal GST; dsDNA, one strand shown. The gist of the method: as §1
Chain of SPIB (Q01892 whole entry): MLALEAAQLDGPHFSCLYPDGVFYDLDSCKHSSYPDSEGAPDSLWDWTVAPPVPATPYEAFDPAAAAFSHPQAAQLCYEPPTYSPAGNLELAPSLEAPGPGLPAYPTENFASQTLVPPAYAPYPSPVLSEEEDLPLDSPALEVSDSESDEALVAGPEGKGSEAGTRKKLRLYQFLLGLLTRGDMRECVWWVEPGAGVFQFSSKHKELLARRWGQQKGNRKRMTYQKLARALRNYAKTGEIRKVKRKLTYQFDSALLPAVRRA
Assay [9] concerns the target T6, FEV (Homo sapiens, UniProt Q99581 1-238).
T6 sequence: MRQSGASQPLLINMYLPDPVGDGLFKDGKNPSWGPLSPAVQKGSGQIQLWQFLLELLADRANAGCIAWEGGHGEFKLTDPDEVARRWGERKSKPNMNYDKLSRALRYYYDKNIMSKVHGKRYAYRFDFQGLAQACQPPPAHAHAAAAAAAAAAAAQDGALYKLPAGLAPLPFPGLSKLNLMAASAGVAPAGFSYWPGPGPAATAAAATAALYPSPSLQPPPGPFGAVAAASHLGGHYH
The note with it: protein: recombinant; tags: N-terminal GST; dsDNA, one strand shown. The gist of the method:
as §1

Assay [10] deals with ETV5 (Homo sapiens, UniProt P41161 1-510). Conditions: protein: recombinant; tags: N-terminal GST; dsDNA, one strand shown. The gist of the method:
as §1

The target in assay [11] is HSF1 (Homo sapiens, UniProt Q00613 1-529). Conditions: protein: recombinant; tags: N-terminal GST; chain copies: 3; dsDNA, one strand shown. The gist of the method: as §1
Chain of HSF1 (Q00613 whole entry): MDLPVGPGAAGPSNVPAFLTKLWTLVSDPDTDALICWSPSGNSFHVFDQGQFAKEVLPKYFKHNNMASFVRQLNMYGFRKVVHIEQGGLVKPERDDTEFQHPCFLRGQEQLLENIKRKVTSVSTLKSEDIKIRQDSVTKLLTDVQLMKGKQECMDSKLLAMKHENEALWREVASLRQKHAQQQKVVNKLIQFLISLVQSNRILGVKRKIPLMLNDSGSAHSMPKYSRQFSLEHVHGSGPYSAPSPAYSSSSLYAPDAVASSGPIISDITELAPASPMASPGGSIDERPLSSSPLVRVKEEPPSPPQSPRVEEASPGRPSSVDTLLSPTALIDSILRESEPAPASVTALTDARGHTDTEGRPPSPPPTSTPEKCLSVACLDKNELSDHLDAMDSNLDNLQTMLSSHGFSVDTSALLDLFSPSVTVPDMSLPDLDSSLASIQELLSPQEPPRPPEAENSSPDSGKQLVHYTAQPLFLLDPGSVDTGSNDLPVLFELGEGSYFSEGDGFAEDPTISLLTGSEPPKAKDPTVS
In assay [12] the target is T7, SPIC (Homo sapiens, UniProt Q8N5J4 1-248).
T7 sequence: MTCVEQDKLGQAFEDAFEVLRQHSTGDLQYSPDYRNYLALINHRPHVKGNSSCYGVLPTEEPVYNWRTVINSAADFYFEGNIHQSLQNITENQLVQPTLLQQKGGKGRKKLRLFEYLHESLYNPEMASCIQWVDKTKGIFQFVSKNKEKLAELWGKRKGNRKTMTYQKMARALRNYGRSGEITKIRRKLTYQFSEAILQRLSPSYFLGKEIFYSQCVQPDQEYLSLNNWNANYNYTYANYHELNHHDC
Conditions: protein: recombinant; tags: N-terminal GST; dsDNA, one strand shown. The gist of the method:
as §1

Assay [13] addresses ELF4 (Homo sapiens, UniProt Q99607 1-663). The note with it: protein: recombinant; tags: N-terminal GST; dsDNA, one strand shown. The gist of the method:
as §1

Assay [14] has as its target T8, ELK4 (Homo sapiens, UniProt P28324-2 1-405).
T8 sequence: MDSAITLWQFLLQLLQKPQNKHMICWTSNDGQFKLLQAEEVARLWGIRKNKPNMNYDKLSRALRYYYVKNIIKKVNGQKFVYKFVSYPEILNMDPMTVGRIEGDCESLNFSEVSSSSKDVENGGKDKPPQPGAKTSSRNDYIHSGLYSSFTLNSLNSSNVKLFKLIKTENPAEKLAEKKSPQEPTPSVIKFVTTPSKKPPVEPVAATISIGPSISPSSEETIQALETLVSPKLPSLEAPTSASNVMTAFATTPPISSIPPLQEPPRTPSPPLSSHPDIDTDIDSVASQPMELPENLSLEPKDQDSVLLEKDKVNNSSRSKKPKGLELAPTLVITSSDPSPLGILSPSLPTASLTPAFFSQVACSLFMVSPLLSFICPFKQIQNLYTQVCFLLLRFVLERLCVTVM
Conditions: protein: recombinant; tags: N-terminal GST; dsDNA, one strand shown. The gist of the method:
as §1

Assay [15] has as its target T9, ELF3 (Homo sapiens, UniProt P78545 1-371).
T9 sequence: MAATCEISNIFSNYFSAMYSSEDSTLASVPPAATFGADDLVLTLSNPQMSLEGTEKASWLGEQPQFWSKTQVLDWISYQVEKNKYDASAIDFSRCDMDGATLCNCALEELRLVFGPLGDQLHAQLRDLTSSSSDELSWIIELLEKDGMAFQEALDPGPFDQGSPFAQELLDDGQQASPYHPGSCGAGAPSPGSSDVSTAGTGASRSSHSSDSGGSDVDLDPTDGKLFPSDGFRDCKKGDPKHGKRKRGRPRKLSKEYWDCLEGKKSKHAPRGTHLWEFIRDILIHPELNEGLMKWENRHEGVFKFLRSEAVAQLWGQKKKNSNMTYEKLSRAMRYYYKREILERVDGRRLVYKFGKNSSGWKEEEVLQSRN
Conditions: protein: recombinant; tags: N-terminal GST; dsDNA, one strand shown. The gist of the method: as §1

Assay [16] has as its target ETV1 (Homo sapiens, UniProt P50549 1-477). The note with it: protein: recombinant; tags: N-terminal GST; dsDNA, one strand shown. The gist of the method: as §1

The values below come from article PMC7862700, “An all-to-all approach to the identification of sequence-specific readers for epigenetic DNA modifications on cytosine”.

Chain of ELF4 (Q99607 whole entry): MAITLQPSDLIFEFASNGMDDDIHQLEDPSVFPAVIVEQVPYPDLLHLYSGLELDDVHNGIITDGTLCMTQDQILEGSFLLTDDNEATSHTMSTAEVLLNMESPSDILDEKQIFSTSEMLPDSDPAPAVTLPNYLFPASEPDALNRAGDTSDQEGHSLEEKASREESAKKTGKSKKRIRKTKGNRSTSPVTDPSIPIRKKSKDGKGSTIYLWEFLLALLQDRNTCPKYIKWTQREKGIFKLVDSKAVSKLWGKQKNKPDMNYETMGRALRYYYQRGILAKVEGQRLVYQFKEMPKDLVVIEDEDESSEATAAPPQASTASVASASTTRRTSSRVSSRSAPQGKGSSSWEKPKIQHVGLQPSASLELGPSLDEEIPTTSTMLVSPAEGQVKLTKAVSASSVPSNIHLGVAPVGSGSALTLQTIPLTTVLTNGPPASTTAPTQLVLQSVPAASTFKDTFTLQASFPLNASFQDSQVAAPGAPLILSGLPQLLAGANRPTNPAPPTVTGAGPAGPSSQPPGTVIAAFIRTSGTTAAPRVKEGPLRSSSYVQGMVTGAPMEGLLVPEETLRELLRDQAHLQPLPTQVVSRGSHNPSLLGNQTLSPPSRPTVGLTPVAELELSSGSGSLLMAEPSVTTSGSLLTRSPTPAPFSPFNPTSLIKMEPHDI
Chain of ELF1 (P32519 whole entry): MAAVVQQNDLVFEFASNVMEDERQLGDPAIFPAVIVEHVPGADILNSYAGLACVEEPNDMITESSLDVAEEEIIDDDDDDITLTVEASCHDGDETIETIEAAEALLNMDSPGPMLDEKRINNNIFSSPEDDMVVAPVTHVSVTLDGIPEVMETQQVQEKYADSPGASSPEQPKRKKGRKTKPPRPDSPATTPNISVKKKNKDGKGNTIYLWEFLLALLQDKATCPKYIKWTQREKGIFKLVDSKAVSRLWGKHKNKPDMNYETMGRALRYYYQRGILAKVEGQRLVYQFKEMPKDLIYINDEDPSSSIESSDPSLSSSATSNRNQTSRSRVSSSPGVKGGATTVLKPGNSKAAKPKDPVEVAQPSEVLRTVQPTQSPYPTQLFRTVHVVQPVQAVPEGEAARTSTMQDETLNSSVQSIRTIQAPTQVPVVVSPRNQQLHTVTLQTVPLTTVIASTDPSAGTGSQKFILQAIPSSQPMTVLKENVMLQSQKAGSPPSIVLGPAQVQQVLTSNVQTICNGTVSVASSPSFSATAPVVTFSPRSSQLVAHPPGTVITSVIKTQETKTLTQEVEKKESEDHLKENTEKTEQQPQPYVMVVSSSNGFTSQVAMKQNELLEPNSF
Chain of ETV1 (P50549 whole entry): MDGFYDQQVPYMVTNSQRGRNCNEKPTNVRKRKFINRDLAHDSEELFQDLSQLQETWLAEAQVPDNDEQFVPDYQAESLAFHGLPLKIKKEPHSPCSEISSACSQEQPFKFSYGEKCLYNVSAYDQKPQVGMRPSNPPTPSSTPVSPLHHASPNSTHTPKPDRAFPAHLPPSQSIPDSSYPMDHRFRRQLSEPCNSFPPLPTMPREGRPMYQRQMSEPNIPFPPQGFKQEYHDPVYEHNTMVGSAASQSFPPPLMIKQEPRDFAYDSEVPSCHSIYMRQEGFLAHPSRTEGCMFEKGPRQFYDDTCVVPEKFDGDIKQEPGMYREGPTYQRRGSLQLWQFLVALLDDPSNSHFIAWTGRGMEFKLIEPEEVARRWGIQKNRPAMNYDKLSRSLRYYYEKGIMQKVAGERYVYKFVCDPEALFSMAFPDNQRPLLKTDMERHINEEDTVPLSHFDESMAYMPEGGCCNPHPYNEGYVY
Chain of ETV5 (P41161 whole entry): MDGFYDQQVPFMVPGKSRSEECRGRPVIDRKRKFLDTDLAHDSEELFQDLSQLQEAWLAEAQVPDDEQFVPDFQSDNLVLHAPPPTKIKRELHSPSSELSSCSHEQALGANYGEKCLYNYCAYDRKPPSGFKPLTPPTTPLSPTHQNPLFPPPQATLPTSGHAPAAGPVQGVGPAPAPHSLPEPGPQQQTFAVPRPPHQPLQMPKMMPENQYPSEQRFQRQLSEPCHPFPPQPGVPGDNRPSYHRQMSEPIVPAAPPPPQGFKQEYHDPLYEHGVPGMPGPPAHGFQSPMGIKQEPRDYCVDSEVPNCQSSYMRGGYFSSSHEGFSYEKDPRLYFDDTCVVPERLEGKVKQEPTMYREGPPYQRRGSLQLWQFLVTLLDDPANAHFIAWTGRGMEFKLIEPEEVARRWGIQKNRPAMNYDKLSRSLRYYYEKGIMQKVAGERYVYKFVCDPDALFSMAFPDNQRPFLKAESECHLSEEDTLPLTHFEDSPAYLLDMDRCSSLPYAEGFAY

Consider TGCGCA, for which the binding signal is 1.17 fold enrichment (6-mer frequency, TF over GST control) in assay [1]; 1.07 fold enrichment (6-mer frequency, TF over GST control) in assay [2]; 1.07 fold enrichment (6-mer frequency, TF over GST control) in assay [3]; 1.07 fold enrichment (6-mer frequency, TF over GST control) in assay [4]; 1.14 fold enrichment (6-mer frequency, TF over GST control) in [5]; 1.16 fold enrichment (6-mer frequency, TF over GST control) in [6]. Moreover, the binding signal in assay [7] was 1.08 fold enrichment (6-mer frequency, TF over GST control); in assay [8], 1.02 fold enrichment (6-mer frequency, TF over GST control); in [9], 1.14 fold enrichment (6-mer frequency, TF over GST control); in assay [10] it was 1.12 fold enrichment (6-mer frequency, TF over GST control); in assay [11], 1.07 fold enrichment (6-mer frequency, TF over GST control); in [12] it was 1.15 fold enrichment (6-mer frequency, TF over GST control). Further, the binding signal in assay [13] was 1.09 fold enrichment (6-mer frequency, TF over GST control); in assay [14], 1.12 fold enrichment (6-mer frequency, TF over GST control); in [15], 1.06 fold enrichment (6-mer frequency, TF over GST control); in [16] it was 1.07 fold enrichment (6-mer frequency, TF over GST control).
